# Where a name gives a salt, the structure may show the parent alone. ± gives the standard deviation of the averaged measurements. Over roughly 1,100 compounds, “day of extracellular matrix detachment from plate” has its median near 16; the lowest 2% begin near 10. The entries come from a sample that favours the lowest values as a whole.
# Test system: RDEB dermal fibroblasts EB71
# Experiment: day of extracellular matrix detachment from plate (days); higher = delayed detachment (less fibrotic matrix)
# Settings: compound concentration: 10 uM
row,Compound,day of extracellular matrix detachment from plate
1,O=C(O)CCC(=O)c1ccc(-c2ccccc2)cc1 [Fenbufen],13
2,Nc1nc(=O)n([C@@H]2CS[C@H](CO)O2)cc1F [Emtricitabine],19.3 ± 6.3
3,O=c1ccn([C@@H]2O[C@H](CO)[C@@H](O)[C@H]2O)c(=O)[nH]1 [Uridine],12
4,COc1ccc(C[C@@H]2c3cc(OC)c(OC)cc3CC[N@+]2(C)CCC(=O)OCCCCCOC(=O)CC[N@@+]2(C)CCc3cc(OC)c(OC)cc3[C@H]2Cc2ccc(OC)c(OC)c2)cc1OC [Cisatracurium Besylate],10 ± 1.7
5,COc1ccc(CC2c3cc(OC)c(OC)cc3CC[N+]2(C)CCC(=O)OCCCCCOC(=O)CC[N+]2(C)CCc3cc(OC)c(OC)cc3C2Cc2ccc(OC)c(OC)c2)cc1OC (stereo not given) [Atracurium Besylate],15.7 ± 6.3
6,CCC(=O)O[C@@H](O[P@](=O)(CCCCc1ccccc1)CC(=O)N1C[C@H](C2CCCCC2)C[C@H]1C(=O)O)C(C)C [Fosinopril Sodium],19
7,OC(Cn1cncn1)(Cn1cncn1)c1ccc(F)cc1F [Fluconazole],12.7 ± 2.9
8,Nc1ccc(C(=O)NCC(=O)O)cc1 [Sodium 4-aminohippurate Hydrate],13
9,Cn1c(=O)c2c(ncn2CC2OCCO2)n(C)c1=O [Doxofylline],13
10,CN(C)CCC[C@@]1(c2ccc(F)cc2)OCc2cc(C#N)ccc21 [Escitalopram Oxalate],13
11,OC[C@@H](O)[C@@H](O)[C@H](O)[C@H](O)CO [D-Mannitol],13.7 ± 8.1
12,O=C[C@H](O)[C@@H](O)[C@H](O)CO [Xylose],10 ± 1.7
13,OC[C@@H](O)[C@@H](O)[C@H](O)[C@@H](O)CO [Sorbitol],16
14,COc1cc2ncnc(Nc3ccc(F)c(Cl)c3)c2cc1OCCCN1CCOCC1 [Gefitinib (ZD1839)],29.4 ± 6
15,N#C[C@@H]1C[C@@H]2C[C@@H]2N1C(=O)[C@@H](N)C12CC3CC(CC(O)(C3)C1)C2 [Saxagliptin hydrate],16.3 ± 1.1
16,CCCc1nc(C)c2c(=O)nc(-c3cc(S(=O)(=O)N4CCN(CC)CC4)ccc3OCC)[nH]n12 [Vardenafil HCl Trihydrate],16
17,COC(=O)C1=C(C)NC(C)=C(C(=O)OCCN2CCN(C(c3ccccc3)c3ccccc3)CC2)C1c1cccc([N+](=O)[O-])c1 (stereo not given) [Manidipine 2HCl],18.3 ± 4
18,COC(=O)C1=C(C)NC(C)=C(C(=O)OCCN2CCN(C(c3ccccc3)c3ccccc3)CC2)C1c1cccc([N+](=O)[O-])c1 (stereo not given) [Manidipine],20.3 ± 2.3
19,O=C(c1cc(Cc2n[nH]c(=O)c3ccccc23)ccc1F)N1CCN(C(=O)C2CC2)CC1,27.8 ± 5.5
20,CC1(C)S[C@@H]2[C@H](NC(=O)C(C(=O)O)c3ccccc3)C(=O)N2[C@H]1C(=O)O (stereo not given in full) [Carbenicillin disodium],18
21,CSc1nc2cc(Cl)c(Oc3cccc(Cl)c3Cl)cc2[nH]1 [Triclabendazole],13
22,CN(C)/N=N/c1[nH]cnc1C(N)=O [Dacarbazine],11
23,CCC[C@H](N[C@@H](C)C(=O)N1[C@H](C(=O)O)C[C@@H]2CCCC[C@@H]21)C(=O)OCC [Perindopril Erbumine],21 ± 1.7
24,OC(CCN1CCCC1)(c1ccccc1)C1CCCCC1 (stereo not given) [Procyclidine HCl],16 ± 1.7

row,Compound,day of extracellular matrix detachment from plate
1,CC1(C)[C@H](C(=O)O)N2C(=O)C[C@H]2S1(=O)=O [Sulbactam],10 ± 1.7
2,CC1(C)[C@H](C(=O)O)N2C(=O)C[C@H]2S1(=O)=O [Sulbactam sodium],11 ± 1.7
3,CC1(C)S[C@@H]2[C@H](NC(=O)Cc3ccccc3)C(=O)N2[C@H]1C(=O)O [Penicillin G Sodium],13
4,C[C@]1(Cn2ccnn2)[C@H](C(=O)O)N2C(=O)C[C@H]2S1(=O)=O [Tazobactam],20 ± 1.7
5,CC(C)(Oc1ccc(Cl)cc1)C(=O)O [Clofibric Acid],13
6,CC(=O)O[C@]1(C(C)=O)CC[C@H]2[C@@H]3C[C@H](C)C4=CC(=O)C=C[C@]4(C)[C@@]3(F)[C@@H](O)C[C@@]21C [Fluorometholone Acetate],27.2 ± 3.5
7,N#CC(c1ccc(Cl)cc1)c1c(Cl)cc(-n2ncc(=O)[nH]c2=O)cc1Cl (stereo not given) [Diclazuril],15.7 ± 6.3
8,O=C(O)CCc1nc2ccccc2[nH]1 [Procodazole],13
9,N#C/C(=C1/SC[C@@H](c2ccc(Cl)cc2Cl)S1)n1ccnc1 [Luliconazole],13
10,C[N+]1(C)CCC(OC(=O)C(O)(c2ccccc2)C2CCCC2)C1 (stereo not given) [Glycopyrrolate],20.3 ± 2.9
11,CCN(CC)CCOCCOC(=O)C(CC)(CC)c1ccccc1 [Oxeladin Citrate],13
12,CN1C2=CC(=O)/C(=N\NC(N)=O)C=C2CC1S(=O)(=O)O (stereo not given) [Carbazochrome sodium sulfonate (AC-17)],16.7 ± 2.3
13,C/C(O)=C(\C#N)C(=O)Nc1ccc(C(F)(F)F)cc1 [Teriflunomide],13
14,C[C@](N)(Cc1ccc(O)c(O)c1)C(=O)O [Methyldopa],10.3 ± 1.1
15,C[C@@](Cc1ccc(O)c(O)c1)(NN)C(=O)O [Carbidopa],15.7 ± 6.3
16,NCCc1ccc(O)c(O)c1 [Dopamine HCl],15.7 ± 6.3
17,CO/N=C(\C(=O)N[C@@H]1C(=O)N2C(C(=O)O)=C(COC(N)=O)CS[C@H]12)c1ccco1 [Cefuroxime sodium],17
18,NCCCCC(NC(=O)C1CCCN1C(=O)C1CSSCC(N)C(=O)NC(Cc2ccc(O)cc2)C(=O)NC(Cc2ccccc2)C(=O)NC(CCC(N)=O)C(=O)NC(CC(N)=O)C(=O)N1)C(=O)NCC(N)=O (stereo not given) [Lypressin Acetate],23 ± 1.7
19,COc1cc(Nc2ncc3c(n2)-c2ccc(Cl)cc2C(c2c(F)cccc2OC)=NC3)ccc1C(=O)O [Alisertib (MLN8237)],25
20,CC[C@H](NC(=O)[C@H](C)NC)C(=O)N1C[C@@H](O)C[C@H]1Cc1c(-c2[nH]c3cc(F)ccc3c2C[C@@H]2C[C@H](O)CN2C(=O)[C@H](CC)NC(=O)[C@H](C)NC)[nH]c2cc(F)ccc12 [Birinapant],19 ± 6.9
21,CC(=O)O[C@]1(C(C)=O)CC[C@H]2[C@@H]3C[C@H](C)C4=CC(=O)CC[C@]4(C)[C@H]3CC[C@@]21C [Medroxyprogesterone acetate],19.3 ± 6.3
22,[I-].[K+] [Potassium Iodide],15.7 ± 6.3
23,CCN1CC(CCN2CCOCC2)C(c2ccccc2)(c2ccccc2)C1=O (stereo not given) [Doxapram HCl],18
24,CN(C)CCc1c[nH]c2ccc(CS(=O)(=O)N3CCCC3)cc12 [Almotriptan Malate],19.3 ± 6.3

row,Compound,day of extracellular matrix detachment from plate
1,NC(=O)Cc1cccc(C(=O)c2ccccc2)c1N [Nepafenac],14.3 ± 2.9
2,CN1CCC(=C2c3ccccc3CCc3cccnc32)CC1 [Azatadine dimaleate],18
3,Cc1ccc(NC(=O)c2ccc(CN3CCN(C)CC3)cc2)cc1Nc1nc(-c2cccnc2)cs1 [Masitinib (AB1010)],36
4,CC(C)(C)c1nc(-c2cccc(NS(=O)(=O)c3c(F)cccc3F)c2F)c(-c2ccnc(N)n2)s1,32.5 ± 2.1
5,CO/N=C(\C(=O)N[C@@H]1C(=O)N2C(C(=O)OCOC(=O)C(C)(C)C)=C(/C=C\c3scnc3C)CS[C@H]12)c1csc(N)n1 [Cefditoren pivoxil],15.7 ± 6.3
6,CCOC(=O)[C@H](CCc1ccccc1)N[C@H]1CS[C@H](c2cccs2)CN(CC(=O)O)C1=O [Temocapril HCl],19.3 ± 6.3
7,CCC[S+]([O-])c1ccc2[nH]c(NC(=O)OC)nc2c1 (stereo not given) [Albendazole Oxide],16
8,CC1(C)S[C@@H]2[C@H](NC(=O)[C@H](N)c3ccc(O)cc3)C(=O)N2[C@H]1C(=O)O [Amoxicillin],16.7 ± 2.3
9,CC1(C)S[C@@H]2[C@H](NC(=O)[C@H](N)c3ccc(O)cc3)C(=O)N2[C@H]1C(=O)O [Amoxicillin Sodium],15.7 ± 6.3
10,CC(C)C(=O)Oc1ccc(CO)cc1[C@H](CCN(C(C)C)C(C)C)c1ccccc1 [Fesoterodine Fumarate],15.7 ± 6.3
11,O=C(O)c1ccccc1 [Benzoic Acid],13
12,Cc1nc(=O)c2cc(CN(C)c3ccc(C(=O)N[C@@H](CCC(=O)O)C(=O)O)s3)ccc2[nH]1 [Raltitrexed],25
13,NS(=O)(=O)c1cc2c(cc1Cl)N=C(CSCc1ccccc1)NS2(=O)=O [Benzthiazide],13
14,CC(=O)O[C@]1(C(C)=O)CC[C@H]2[C@@H]3C=C(Cl)C4=CC(=O)CC[C@]4(C)[C@H]3CC[C@@]21C [Chlormadinone acetate],26.2 ± 10
15,CO[C@@H]1[C@@H](OC(N)=O)[C@@H](O)[C@H](Oc2ccc3c(O)c(NC(=O)c4ccc(O)c(CC=C(C)C)c4)c(=O)oc3c2C)OC1(C)C [Novobiocin Sodium],15.7 ± 6.3
16,O=S(=O)(O)Oc1ccc(C(c2ccc(OS(=O)(=O)O)cc2)c2ccccn2)cc1 [Sodium Picosulfate],14.5 ± 4
17,Cc1cccc(C)c1NC(=O)C1CCCCN1C (stereo not given) [Mepivacaine HCl],16.5 ± 6.2
18,C[N+](C)(C)CCO.[Cl-] [Choline Chloride],13
19,O=C(CCCCCCNC(=O)c1cnc(N(c2ccccc2)c2ccccc2)nc1)NO [Rocilinostat (ACY-1215)],27
20,Cc1nnc(C(C)C)n1C1C[C@H]2CC[C@@H](C1)N2CC[C@H](NC(=O)C1CCC(F)(F)CC1)c1ccccc1 (stereo in doubt) [Maraviroc],12
21,NC[C@H]1CC[C@H](C(=O)O)CC1 [Tranexamic Acid],23 ± 1.7
22,CC1(O)CCC(C(C)(C)O)CC1 (stereo not given) [Terpin (hydrate)],17

# Source: the supplement of paper PMC11018630
